Each structure is given as a SMILES string. Values without a mark were called inactive. Activity calls are given as the source filed them. The call rests on the fitted dose curve; in most records, active means well fitted curve in the direction sought with a large enough effect in the repeat runs; inconclusive means weak or mixed curves; inactive means flat fitted curve, though single readings scatter.

Data on 40 molecules can be found in PubChem BioAssay (Tox21).
On the % scale 0 is the no-effect control and ±100 the full control effect.

The assay is described as follows: qHTS assay to test for compound auto fluorescence at 590 nm (red) in HEK293 cell free culture (AID 720683). The settings on record: cell-free medium autofluorescence, Ex540/Em590 red; series mostly up to 91.3 µM. An excerpt:
U.S. Tox21 Program National Center for Advancing Translational Sciences [NCATS] NIH Chemical Genomics Center [NCGC] U.S. Environmental Protection Agency [EPA] National Institutes of Environmental Health Sciences [NIEHS] National Toxicology Program [NTP] U.S. Food and Drug Administration [FDA] Tox21 Assay Overview: Compound auto fluorescence often interferes with screening of the compound library against various biological targets and signaling pathways. Some of these compounds may have fluorophoric properties. Such properties may interfere with the assay outputs resulting in false positives and/or negatives. To decrease such complications and ensure the compound activities are relevant in terms of biological response, the Tox21 10K compound library was screened for auto fluorescence. From the fluorophores used as reporter signals in our screening assays, the auto fluorescence equivalencies of compounds against three fluorophores have been evaluated: Triamterene, Fluorescein and Rose Bengal sodium for blue, green and red fluorescence, respectively. The fluorescence intensities were measured using Excitation/Emission wavelengths at 405/460nm, 485/535nm and 540/590nm for blue, green and red labels, respectively. This assay includes the red fluorescence data.
Tox21 Assay Protocol Summary: 5 uL of culture medium (DMEM containing 10% FBS) per well was dispensed into black wall/clear bottom 1536-well plates using a Multidrop Combi Dispenser (ThermoFisher Scientific, Waltham, MA). After 23 nL compound or DMSO vehicle was transferred into assay plate by a pintool work station (Kalypsys, San Diego, CA), fluorescence intensities in the assay plates were measured by an Envision (PerkinElmer, Shelton, CT) plate reader using three labels for measuring blue, green and red fluorescence at […] 460, 535 and 590nm respectively.
`CCC1(CC)C(=O)NC(=O)NC1=O`: the result was inactive.

As to `CCOC(=O)C1OC1(C)c1ccccc1` (stereo not given), the call was inactive.

For the molecule `CCOP(=S)(S)OCC`, the result was inactive.

In the case of `CCOC(=O)c1cncn1C(C)c1ccccc1` (stereo not given), the fluorescence, % of fluorescent control was 0.175% [at 18.6 µM].

With `O=C1c2ccccc2C(=O)N1SC(Cl)(Cl)Cl`, the molecule was classed as inactive.

For `CCOc1cccc(C2(N3CCN(c4ccccc4)CC3)CCC(C)CC2)c1` (stereo not given), the call was inactive.

On to `CC(Cl)C(=O)O` (stereo not given), for which the molecule was classed as inactive.

On to `COc1ccc2c(c1OC)C(=O)O[C@H]2[C@@H]1c2cc3c(cc2CCN1C)OCO3`, for which the call was inactive.

Turning to `Clc1ccc2ccccc2c1`, the result was inactive.

As to `CC(C)C1(C)N=C(c2ncccc2C(=O)O)NC1=O` (stereo not given), the call was inactive.

For the molecule `CCC1(CCC(C)C)C(=O)NC(=O)NC1=O`, the outcome was inactive.

As for `CCCCCl`, the result was inactive.

For the molecule `O=C1CC[C@@]2(O)[C@H]3Cc4ccc(O)c5c4[C@@]2(CCN3CC2CC2)[C@H]1O5`, the call was inactive.

As to `CC(C)CCON=O`, the call was inactive.

Turning to `O=C(CCl)CCl`, the result was inactive.

On to `CCCCCCCCP(=O)(O)O`, for which the result was inactive.

Consider `Oc1cccc(Cl)c1`, for which the outcome was inactive.

Consider `CCOC(=O)c1cn2nc(OP(=S)(OCC)OCC)cc2nc1C`, for which the molecule was classed as inactive.

For the molecule `ClCc1ccccc1Cl`, the molecule was classed as inactive.

With `FC(F)OC(F)(F)C(F)Cl` (stereo not given), the call was inactive.

For `O=C(O)c1cc(Cl)ccc1Cl`, the call was inactive.

As to `Cc1cccc(C)c1NC1=NCCCS1`, the result was inactive.

As for `O=C(N/N=C/c1ccc([N+](=O)[O-])o1)c1cc([N+](=O)[O-])cc([N+](=O)[O-])c1O`, the molecule was classed as inactive.

With `COC1CC(=C(c2cccs2)c2cccs2)C[N+](C)(C)C1` (stereo not given), the molecule was called inactive.

As for `Nc1c(Br)cc(Br)c2c1C(=O)c1ccccc1C2=O`, the fluorescence, % of fluorescent control was -0.754% [at 18.6 µM].

In the case of `COC(=O)Cc1ccccc1`, the call was inactive.

For the molecule `Cc1nnc(-c2ccccc2)c(=O)n1N`, the outcome was inactive.

For `Clc1ccccc1`, the result was inactive.

As to `CC(Cc1ccccc1)NCc1ccccc1Cl` (stereo not given), the result was inactive.

Turning to `CCCCOC(=O)CCC(=O)OCCCC`, the molecule was classed as inactive.

Take `CC(C)OC(=O)Cc1ccccc1`: the call was inactive.

With `O=C([O-])c1ccccn1.O=C([O-])c1ccccn1.O=C([O-])c1ccccn1.[Cr+3]`, the call was inactive.

As for `CCc1cnc(C2=NC(C)(C(C)C)C(=O)N2)c(C(=O)O)c1` (stereo not given), the call was inactive.

For `NC(=S)c1c(Cl)cccc1Cl`, the molecule was called inactive.

With `O=CC=O`, the molecule was called inactive.

Take `CC(O)CN1CCN(CC(=O)[O-])CCN(CC(=O)[O-])CCN(CC(=O)[O-])CC1.[Gd+3]` (stereo not given): the molecule was classed as inactive.

`O=C(NCNC(=O)NC1C(=O)NC(=O)N1CO)NC1C(=O)NC(=O)N1CO` (stereo not given): the molecule was classed as inactive.

As for `CON(C)C(=O)Nc1ccc(Cl)cc1`, the molecule was classed as inactive.

With `CC(Oc1cc(Cl)c(Cl)cc1Cl)C(=O)O` (stereo not given), the outcome was inactive.

With `CN1C[C@H](C(=O)N[C@]2(C)O[C@@]3(O)[C@@H]4CCCN4C(=O)[C@H](Cc4ccccc4)N3C2=O)C=C2c3cccc4[nH]cc(c34)C[C@H]21`, the call was inactive.
